Measured values reported in PubChem BioAssay AID2284188 (EPA ToxCast).
Active and inactive are the calls of the source. How the source made its calls: active means hit-call score of the fitted dose curve at least 0.9, where 1 is the maximum; inactive means score below 0.9.

target: Voltage-dependent L-type calcium channel subunit alpha-1C (Rattus norvegicus) (UniProt P22002); assay: ERF_FR_IC_rCACNA1C_Diltiazem: Eurofins (ERF) Calcium Ion Channel Binding (Diltiazem Site) LeadHunter Assay for rat Cav1.2 (L-type)
Experimental: ERF_FR_IC_rCACNA1C_Diltiazem is a biochemical, single-readout assay that uses extracted gene-proteins in a cell-free assay. Measurements were taken 2 hour after chemical dosing in a 96-well plate. See Cav1.2 (L-type) Rat Calcium Ion Channel Binding (Diltiazem Site) Assay, Cerep.ERF_FR_IC_rCACNA1C_Diltiazem is an assay component calculated from the ERF_FR_IC_rCACNA1C_Diltiazem assay. It is designed to measure radioligand binding using a type of binding reporter as detected by scintillation counting with radiometry technology.Data from the assay component ERF_FR_IC_rCACNA1C_Diltiazem was analyzed at the assay endpoint, ERF_FR_IC_rCACNA1C_Diltiazem, in the positive analysis fitting direction relative to DMSO as the negative control and baseline of activity. Using a type of binding reporter, loss-of-signal activity can be used to understand changes in binding as they relate to gene CACNA1C. To generalize the intended target to other relatable targets, this assay endpoint is annotated to the ion channel intended target family, where the subfamily is voltage gated (Calcium).
Rat cells are incubated for 120 minutes at room temprature with [3H]diltiazem (15 nM) as substrate and Papaverine as control inhibitor. Test Sample Requirements: Minimum for 1) Screen: 60 ul of 10 mM stock -OR- 1 mg (pre-weighed) for 10 uM final testing. […]

Voltage-dependent L-type calcium channel subunit alpha-1C (Rattus norvegicus), sequence (P22002 whole entry, looked up): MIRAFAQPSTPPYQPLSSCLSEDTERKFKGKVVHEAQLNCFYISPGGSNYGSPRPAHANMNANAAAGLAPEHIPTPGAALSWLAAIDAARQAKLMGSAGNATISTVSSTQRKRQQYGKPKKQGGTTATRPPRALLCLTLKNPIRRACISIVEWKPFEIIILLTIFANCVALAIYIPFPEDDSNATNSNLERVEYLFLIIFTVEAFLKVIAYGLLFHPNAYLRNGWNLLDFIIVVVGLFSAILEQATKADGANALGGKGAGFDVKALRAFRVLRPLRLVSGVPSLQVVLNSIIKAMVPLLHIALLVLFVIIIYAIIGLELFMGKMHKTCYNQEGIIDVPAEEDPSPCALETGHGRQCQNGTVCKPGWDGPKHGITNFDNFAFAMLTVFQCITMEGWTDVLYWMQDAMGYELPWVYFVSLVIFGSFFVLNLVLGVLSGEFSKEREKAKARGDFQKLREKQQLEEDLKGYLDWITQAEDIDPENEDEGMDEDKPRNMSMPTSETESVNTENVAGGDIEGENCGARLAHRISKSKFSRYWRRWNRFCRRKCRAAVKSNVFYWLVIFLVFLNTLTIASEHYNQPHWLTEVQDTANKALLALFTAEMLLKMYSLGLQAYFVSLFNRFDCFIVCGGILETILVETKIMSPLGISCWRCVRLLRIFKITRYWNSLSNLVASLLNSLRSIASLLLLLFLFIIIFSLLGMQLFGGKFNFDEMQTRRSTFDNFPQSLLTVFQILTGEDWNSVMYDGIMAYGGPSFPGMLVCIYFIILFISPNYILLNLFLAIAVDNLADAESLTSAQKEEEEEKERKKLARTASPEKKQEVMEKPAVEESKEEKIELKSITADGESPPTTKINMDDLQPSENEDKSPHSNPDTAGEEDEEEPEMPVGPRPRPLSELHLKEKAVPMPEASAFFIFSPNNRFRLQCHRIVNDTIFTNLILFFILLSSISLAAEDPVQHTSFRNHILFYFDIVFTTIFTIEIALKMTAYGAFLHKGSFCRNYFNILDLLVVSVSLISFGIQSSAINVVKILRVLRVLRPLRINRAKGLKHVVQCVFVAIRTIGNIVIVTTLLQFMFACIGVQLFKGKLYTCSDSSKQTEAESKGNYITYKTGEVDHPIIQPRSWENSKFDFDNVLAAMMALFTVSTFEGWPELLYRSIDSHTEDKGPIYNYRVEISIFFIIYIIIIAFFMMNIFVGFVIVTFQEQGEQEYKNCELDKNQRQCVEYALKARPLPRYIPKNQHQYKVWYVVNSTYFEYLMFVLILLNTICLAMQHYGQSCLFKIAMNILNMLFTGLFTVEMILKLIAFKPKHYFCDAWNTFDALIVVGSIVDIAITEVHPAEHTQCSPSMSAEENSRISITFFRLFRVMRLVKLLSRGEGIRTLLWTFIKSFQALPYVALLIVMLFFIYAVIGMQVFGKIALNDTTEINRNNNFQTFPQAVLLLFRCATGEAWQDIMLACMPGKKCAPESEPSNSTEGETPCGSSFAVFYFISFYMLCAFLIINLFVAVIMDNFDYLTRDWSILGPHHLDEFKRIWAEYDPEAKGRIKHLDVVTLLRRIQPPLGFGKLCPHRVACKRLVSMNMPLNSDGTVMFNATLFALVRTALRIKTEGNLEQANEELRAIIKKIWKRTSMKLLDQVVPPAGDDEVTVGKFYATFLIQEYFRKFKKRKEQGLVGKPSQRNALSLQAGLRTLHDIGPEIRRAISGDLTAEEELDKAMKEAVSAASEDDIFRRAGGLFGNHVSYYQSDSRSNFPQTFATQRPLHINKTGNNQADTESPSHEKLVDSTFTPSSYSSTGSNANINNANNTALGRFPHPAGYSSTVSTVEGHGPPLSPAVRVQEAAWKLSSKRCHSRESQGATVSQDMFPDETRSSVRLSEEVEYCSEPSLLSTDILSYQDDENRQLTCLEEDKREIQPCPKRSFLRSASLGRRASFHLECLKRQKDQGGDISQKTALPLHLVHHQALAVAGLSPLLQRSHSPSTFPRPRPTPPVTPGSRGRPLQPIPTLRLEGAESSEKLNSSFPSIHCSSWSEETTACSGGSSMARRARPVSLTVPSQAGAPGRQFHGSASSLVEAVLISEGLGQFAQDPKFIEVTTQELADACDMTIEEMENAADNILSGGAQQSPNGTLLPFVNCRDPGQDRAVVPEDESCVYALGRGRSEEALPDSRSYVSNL

Row | Compound | AC50
1 | O=C(/C=C/c1ccc(O)cc1)CC(=O)/C=C/c1ccc(O)cc1 | 3.46 µM (active)
